# Laboratory results from the supplement of paper PMC10849652.
# Of roughly 7,900 targets only a part is listed; those with a hit were picked by preference. About 0.6% of all pairs of compound and target were hits.
# Compound: CC1=C(SC2=C1C(=N[C@H](C3=NN=C(N32)C)CC(=O)N)C4=CC=C(C=C4)Cl)C
# Assay: log2 fold change, soluble protein after heating vs DMSO (PISA); higher = thermal stabilisation; K562 cells, 10 uM, 30 min; active = over 0.2 and 3.5 SD of the protein, either way, in both replicates (recomputed)
# Summary of the method: (§1)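 K562 cells at 2×10^6 cells/mL were treated with 10 μM compound for 30 min. Aliquots were heated for 3 min across 48°C-58°C, pooled, and extracted in PBS with 0.5% NP-40 at 4°C; soluble protein was the supernatant after 21,000xg for 90 min. Soluble protein was quantified by TMTpro 16plex LC-MS/MS with channel sums equalised, and reported as log2 fold change in thermal stability against DMSO controls, with values from duplicates.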
# UniProt P11766, sequence (P11766 whole entry, looked up): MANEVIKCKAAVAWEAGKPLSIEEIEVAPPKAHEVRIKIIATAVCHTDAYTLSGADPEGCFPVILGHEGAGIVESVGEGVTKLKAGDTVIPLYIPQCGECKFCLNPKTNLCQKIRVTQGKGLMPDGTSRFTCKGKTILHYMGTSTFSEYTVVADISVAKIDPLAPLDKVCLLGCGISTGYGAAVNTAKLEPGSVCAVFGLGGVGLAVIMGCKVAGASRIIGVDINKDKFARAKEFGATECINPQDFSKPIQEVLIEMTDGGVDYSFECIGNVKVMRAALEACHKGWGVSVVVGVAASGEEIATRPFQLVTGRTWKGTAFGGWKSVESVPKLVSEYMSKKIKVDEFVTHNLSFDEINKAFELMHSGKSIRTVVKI
# UniProt O95782, sequence (O95782 whole entry, looked up): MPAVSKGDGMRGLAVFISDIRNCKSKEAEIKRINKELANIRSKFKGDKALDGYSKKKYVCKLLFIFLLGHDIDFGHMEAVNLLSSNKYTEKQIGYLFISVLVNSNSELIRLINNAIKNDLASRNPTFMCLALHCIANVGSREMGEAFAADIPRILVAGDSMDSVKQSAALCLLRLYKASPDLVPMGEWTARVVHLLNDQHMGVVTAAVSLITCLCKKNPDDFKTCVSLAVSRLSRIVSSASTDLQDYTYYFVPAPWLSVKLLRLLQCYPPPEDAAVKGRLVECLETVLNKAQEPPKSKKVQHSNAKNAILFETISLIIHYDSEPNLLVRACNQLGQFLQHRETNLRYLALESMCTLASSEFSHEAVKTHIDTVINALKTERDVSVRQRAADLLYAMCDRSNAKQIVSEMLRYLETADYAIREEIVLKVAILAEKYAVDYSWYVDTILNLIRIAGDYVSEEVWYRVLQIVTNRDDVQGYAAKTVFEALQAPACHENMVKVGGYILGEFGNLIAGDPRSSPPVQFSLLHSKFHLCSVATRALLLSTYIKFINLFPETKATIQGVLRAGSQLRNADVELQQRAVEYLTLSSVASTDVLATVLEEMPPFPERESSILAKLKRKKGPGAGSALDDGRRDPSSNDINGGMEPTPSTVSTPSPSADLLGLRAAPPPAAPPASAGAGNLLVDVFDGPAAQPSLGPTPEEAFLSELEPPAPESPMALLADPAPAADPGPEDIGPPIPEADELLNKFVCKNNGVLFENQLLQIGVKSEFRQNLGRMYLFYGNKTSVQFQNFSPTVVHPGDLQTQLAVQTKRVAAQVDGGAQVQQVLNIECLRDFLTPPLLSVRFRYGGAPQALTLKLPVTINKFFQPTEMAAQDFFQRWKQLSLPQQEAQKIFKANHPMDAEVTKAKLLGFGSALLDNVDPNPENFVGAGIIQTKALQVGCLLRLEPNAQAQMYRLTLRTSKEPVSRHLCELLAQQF
# UniProt Q13795, sequence (Q13795 whole entry, looked up): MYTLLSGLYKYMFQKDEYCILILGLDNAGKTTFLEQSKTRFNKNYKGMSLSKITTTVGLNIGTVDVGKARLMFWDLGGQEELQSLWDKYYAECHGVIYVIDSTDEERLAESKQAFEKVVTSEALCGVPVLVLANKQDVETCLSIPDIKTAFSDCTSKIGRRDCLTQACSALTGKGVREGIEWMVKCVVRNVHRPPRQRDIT
# UniProt P08758, sequence (P08758 whole entry, looked up): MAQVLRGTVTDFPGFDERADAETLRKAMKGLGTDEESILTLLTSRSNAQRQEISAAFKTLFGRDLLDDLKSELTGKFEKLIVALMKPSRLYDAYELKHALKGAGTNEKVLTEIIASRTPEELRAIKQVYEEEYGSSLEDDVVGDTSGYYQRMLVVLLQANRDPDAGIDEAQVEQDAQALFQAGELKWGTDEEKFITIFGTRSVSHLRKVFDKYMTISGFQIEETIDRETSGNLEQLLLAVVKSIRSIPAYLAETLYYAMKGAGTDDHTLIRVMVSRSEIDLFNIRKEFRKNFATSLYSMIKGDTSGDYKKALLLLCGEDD
# UniProt Q99798, sequence (Q99798 whole entry, looked up): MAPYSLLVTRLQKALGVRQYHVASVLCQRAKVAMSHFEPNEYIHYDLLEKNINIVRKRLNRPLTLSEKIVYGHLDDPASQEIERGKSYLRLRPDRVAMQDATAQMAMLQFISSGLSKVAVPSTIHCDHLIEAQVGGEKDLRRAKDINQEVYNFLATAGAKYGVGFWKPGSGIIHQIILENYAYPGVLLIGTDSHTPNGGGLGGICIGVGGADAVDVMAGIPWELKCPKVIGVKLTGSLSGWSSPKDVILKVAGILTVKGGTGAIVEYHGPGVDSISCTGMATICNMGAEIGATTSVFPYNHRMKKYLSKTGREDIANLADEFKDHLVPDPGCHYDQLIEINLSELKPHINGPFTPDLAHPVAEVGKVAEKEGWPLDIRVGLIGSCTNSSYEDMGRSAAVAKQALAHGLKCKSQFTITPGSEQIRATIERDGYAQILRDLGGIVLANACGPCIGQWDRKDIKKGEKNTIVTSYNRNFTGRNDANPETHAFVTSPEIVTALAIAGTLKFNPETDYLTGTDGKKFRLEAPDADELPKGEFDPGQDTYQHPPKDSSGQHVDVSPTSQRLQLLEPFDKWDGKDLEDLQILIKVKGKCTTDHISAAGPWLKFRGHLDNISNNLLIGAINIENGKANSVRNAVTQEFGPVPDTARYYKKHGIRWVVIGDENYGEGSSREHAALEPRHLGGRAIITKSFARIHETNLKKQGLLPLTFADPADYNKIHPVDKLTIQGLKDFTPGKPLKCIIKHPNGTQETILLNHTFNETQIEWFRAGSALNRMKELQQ
# UniProt Q9Y679, sequence (Q9Y679 whole entry, looked up): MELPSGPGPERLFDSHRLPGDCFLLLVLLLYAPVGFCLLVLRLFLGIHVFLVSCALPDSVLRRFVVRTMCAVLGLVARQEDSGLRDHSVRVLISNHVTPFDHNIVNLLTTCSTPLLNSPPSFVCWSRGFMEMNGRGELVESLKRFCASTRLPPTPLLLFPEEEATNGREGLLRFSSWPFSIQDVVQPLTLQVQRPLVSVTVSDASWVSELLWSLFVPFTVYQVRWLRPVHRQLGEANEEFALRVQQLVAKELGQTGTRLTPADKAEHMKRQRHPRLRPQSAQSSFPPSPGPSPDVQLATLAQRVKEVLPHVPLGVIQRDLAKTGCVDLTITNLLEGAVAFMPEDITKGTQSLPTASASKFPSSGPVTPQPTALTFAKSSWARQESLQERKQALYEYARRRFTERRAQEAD
# UniProt P49189, sequence (P49189 whole entry, looked up): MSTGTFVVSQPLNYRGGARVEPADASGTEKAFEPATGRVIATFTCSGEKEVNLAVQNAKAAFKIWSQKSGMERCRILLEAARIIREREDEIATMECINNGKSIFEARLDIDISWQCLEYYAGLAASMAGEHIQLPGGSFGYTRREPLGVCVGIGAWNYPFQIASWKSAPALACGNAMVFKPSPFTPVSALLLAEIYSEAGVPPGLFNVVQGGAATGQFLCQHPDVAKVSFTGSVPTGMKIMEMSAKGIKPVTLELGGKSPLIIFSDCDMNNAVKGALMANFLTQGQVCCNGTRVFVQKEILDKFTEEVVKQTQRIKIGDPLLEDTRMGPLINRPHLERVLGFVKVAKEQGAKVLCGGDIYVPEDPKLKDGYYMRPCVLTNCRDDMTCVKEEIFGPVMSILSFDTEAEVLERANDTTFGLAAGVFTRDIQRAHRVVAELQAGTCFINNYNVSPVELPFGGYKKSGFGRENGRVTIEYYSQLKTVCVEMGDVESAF
# UniProt Q16186, sequence (Q16186 whole entry, looked up): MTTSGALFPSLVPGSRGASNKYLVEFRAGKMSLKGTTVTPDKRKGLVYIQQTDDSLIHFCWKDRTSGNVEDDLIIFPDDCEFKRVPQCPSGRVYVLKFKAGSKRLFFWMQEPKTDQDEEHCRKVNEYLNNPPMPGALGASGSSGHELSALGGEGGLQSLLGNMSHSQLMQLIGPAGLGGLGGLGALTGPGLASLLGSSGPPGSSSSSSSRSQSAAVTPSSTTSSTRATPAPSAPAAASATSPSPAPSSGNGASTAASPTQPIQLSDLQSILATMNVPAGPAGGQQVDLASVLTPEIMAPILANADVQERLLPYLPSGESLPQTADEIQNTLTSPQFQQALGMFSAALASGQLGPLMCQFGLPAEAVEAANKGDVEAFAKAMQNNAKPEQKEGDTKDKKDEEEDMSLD
# UniProt P53367, sequence (P53367 whole entry, looked up): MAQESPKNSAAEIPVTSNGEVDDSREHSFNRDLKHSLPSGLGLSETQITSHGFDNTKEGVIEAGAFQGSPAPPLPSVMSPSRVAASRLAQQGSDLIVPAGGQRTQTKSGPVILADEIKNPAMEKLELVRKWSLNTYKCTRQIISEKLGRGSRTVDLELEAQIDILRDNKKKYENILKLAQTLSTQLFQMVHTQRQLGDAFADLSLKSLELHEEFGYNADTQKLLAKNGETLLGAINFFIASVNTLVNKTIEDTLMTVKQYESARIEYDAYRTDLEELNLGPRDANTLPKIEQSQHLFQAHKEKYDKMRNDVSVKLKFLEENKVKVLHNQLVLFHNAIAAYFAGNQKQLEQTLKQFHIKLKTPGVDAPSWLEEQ
# UniProt Q07960, sequence (Q07960 whole entry, looked up): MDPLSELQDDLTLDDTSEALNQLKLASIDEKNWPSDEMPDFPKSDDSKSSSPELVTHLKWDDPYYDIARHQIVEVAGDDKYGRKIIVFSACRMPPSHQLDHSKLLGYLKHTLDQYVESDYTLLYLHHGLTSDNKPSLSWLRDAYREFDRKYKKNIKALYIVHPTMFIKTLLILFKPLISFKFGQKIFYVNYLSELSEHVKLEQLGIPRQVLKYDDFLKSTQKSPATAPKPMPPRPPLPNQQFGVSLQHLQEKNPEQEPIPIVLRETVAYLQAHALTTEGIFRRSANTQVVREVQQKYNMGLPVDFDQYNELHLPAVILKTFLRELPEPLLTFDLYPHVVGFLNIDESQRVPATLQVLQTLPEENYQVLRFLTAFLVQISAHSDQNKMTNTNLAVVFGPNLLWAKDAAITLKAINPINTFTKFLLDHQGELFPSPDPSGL
# UniProt Q10589, sequence (Q10589 whole entry, looked up): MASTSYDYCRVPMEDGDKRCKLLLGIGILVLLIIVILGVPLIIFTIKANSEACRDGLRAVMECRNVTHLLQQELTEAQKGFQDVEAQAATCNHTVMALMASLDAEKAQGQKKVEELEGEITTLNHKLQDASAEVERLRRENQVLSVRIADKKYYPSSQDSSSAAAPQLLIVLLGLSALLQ
row,Target,log2 fold change
1,ALDH9A1 isoform 3 (UniProt P49189),0.029 (inactive)
2,AP2A1 (UniProt O95782),-0.021 (inactive)
3,ACP2 (UniProt P11117),-0.023 (inactive)
4,ATIC (UniProt P31939),0.039 (inactive)
5,BTAF1 (UniProt O14981),-0.003 (inactive)
6,ATP1A4 (UniProt Q13733),-0.142 (inactive)
7,ADPRHL2 (UniProt Q9NX46),0.08 (inactive)
8,ABHD17A isoform 2 (UniProt Q96GS6),0.079 (inactive)
9,ATP5IF1 (UniProt Q9UII2),-0.087 (inactive)
10,BCCIP isoform 2 (UniProt Q9P287),0.002 (inactive)
11,AP2A2 isoform 2 (UniProt O94973),-0.02 (inactive)
12,BST2 (UniProt Q10589),0.019 (inactive)
13,BZW1 isoform 3 (UniProt Q7L1Q6),0.002 (inactive)
14,AGPAT3 isoform 3 (UniProt Q9NRZ7),0.064 (inactive)
15,ACO2 (UniProt Q99798),0.067 (inactive)
16,ARAF (UniProt P10398),-0.003 (inactive)
17,ATP1B3 (UniProt P54709),0.042 (inactive)
18,ANXA5 (UniProt P08758),0.04 (inactive)

row,Target,log2 fold change
1,ARHGAP1 (UniProt Q07960),0.023 (inactive)
2,ADH5 (UniProt P11766),0.024 (inactive)
3,ARFRP1 (UniProt Q13795),-0.066 (inactive)
4,BLOC1S3 (UniProt Q6QNY0),0.084 (inactive)
5,BCAP29 isoform 2 (UniProt Q9UHQ4),0.029 (inactive)
6,BPHL (UniProt Q86WA6),0.052 (inactive)
7,AUP1 (UniProt Q9Y679),0.053 (inactive)
8,ACACB (UniProt O00763),-0.053 (inactive)
9,BRAF (UniProt P15056),0.075 (inactive)
10,ATP1A1 (UniProt P05023),0.051 (inactive)
11,AP2B1 isoform 2 (UniProt P63010),-0.017 (inactive)
12,AKR1C3 (UniProt P42330),0.049 (inactive)
13,AAR2 (UniProt Q9Y312),0.08 (inactive)
14,ARFIP1 (UniProt P53367),0.042 (inactive)
15,ADRM1 (UniProt Q16186),-0.062 (inactive)
16,AASDH (UniProt Q4L235),0.054 (inactive)
17,ARFGAP2 (UniProt Q8N6H7),0.039 (inactive)
18,ARL6IP6 (UniProt Q8N6S5),0.113 (inactive)

# Compound: CC1=C2C(=CC=C1)N=C(N(C2=O)C3=CC=CC=C3C)CN4C=NC5=C(N=CN=C54)N
# Assay: as above
# Summary of the method: as §1
row,Target,log2 fold change
1,ALDH9A1 isoform 3 (UniProt P49189),0.019 (inactive)
2,AP2A1 (UniProt O95782),-0.028 (inactive)
3,ACP2 (UniProt P11117),0.008 (inactive)
4,ATIC (UniProt P31939),0.073 (inactive)
5,BTAF1 (UniProt O14981),0.124 (inactive)
6,ATP1A4 (UniProt Q13733),0.035 (inactive)
7,ADPRHL2 (UniProt Q9NX46),0.034 (inactive)
8,ABHD17A isoform 2 (UniProt Q96GS6),0.122 (inactive)
9,ATP5IF1 (UniProt Q9UII2),-0.031 (inactive)
10,BCCIP isoform 2 (UniProt Q9P287),-0.001 (inactive)
11,AP2A2 isoform 2 (UniProt O94973),0.04 (inactive)
12,BST2 (UniProt Q10589),-0.012 (inactive)
13,BZW1 isoform 3 (UniProt Q7L1Q6),0.044 (inactive)
14,AGPAT3 isoform 3 (UniProt Q9NRZ7),0.021 (inactive)
15,ACO2 (UniProt Q99798),0.044 (inactive)
16,ARAF (UniProt P10398),0.178 (inactive)
17,ATP1B3 (UniProt P54709),0.001 (inactive)
18,ANXA5 (UniProt P08758),0.024 (inactive)

row,Target,log2 fold change
1,ARHGAP1 (UniProt Q07960),0.047 (inactive)
2,ADH5 (UniProt P11766),0.025 (inactive)
3,ARFRP1 (UniProt Q13795),-0.03 (inactive)
4,BLOC1S3 (UniProt Q6QNY0),0.088 (inactive)
5,BCAP29 isoform 2 (UniProt Q9UHQ4),0.035 (inactive)
6,BPHL (UniProt Q86WA6),0.075 (inactive)
7,AUP1 (UniProt Q9Y679),0.028 (inactive)
8,ACACB (UniProt O00763),0.025 (inactive)
9,BRAF (UniProt P15056),0.041 (inactive)
10,ATP1A1 (UniProt P05023),-0.045 (inactive)
11,AP2B1 isoform 2 (UniProt P63010),-0.016 (inactive)
12,AKR1C3 (UniProt P42330),0.132 (inactive)
13,AAR2 (UniProt Q9Y312),-0.053 (inactive)
14,ARFIP1 (UniProt P53367),0.051 (inactive)
15,ADRM1 (UniProt Q16186),-0.001 (inactive)
16,AASDH (UniProt Q4L235),-0.25 (inactive)
17,ARFGAP2 (UniProt Q8N6H7),0.086 (inactive)
18,ARL6IP6 (UniProt Q8N6S5),0.08 (inactive)
